# PubChem BioAssay (NCATS)
# Where “and” joins values, the source holds several entries; their conditions need not be identical. Equal entries are not always repeated. Records with an inconclusive call do not appear. A structure can be active in one record and inactive in another. Calls of active or inactive are those of the source. Unless noted, calls follow the shape of the dose curve; as a rule, active = well fitted curve in either direction with a large enough effect (not every such curve was filed as active); inconclusive = small, poorly fitted or top-dose-only effect, or another doubt; inactive = flat fitted curve, though single readings scatter.
# How the values were obtained:
# [1] = AP1 Signaling Pathway (AID 357); conditions: ME-180 (cervical carcinoma) AP-1-bla reporter, EGF-induced, beta-lactamase ratio, 5 h;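 also: ME-180 reporter cells stimulated with EGF at its EC50 level; % is scaled to controls: 0 for no effect and ±100 for the full control effect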
# Method in brief: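 First, ME-180 AP-1-bla cells were cultured overnight at 37 °C in low-serum Opti-MEM. Next, titrated compounds with EC50 EGF were incubated 5 hours. Finally, CCF4 was added for 2.5 hours and the 460/530 nm ratio recorded.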
# [2] = target: Cytochrome P450 1A2 (Homo sapiens) (UniProt P05177); assay: p450-cyp1a2 (AID 410; calls by dose curve; also: potency is read from the fitted curve at half-maximal effect;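 as to activity change, negative = inhibition: -100% = full effect of reference inhibitor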); conditions: recombinant CYP1A2, luciferin-ME demethylation, luminescence; series mostly up to 57 µM
# Cytochrome P450 1A2 (Homo sapiens), sequence (P05177 whole entry, looked up): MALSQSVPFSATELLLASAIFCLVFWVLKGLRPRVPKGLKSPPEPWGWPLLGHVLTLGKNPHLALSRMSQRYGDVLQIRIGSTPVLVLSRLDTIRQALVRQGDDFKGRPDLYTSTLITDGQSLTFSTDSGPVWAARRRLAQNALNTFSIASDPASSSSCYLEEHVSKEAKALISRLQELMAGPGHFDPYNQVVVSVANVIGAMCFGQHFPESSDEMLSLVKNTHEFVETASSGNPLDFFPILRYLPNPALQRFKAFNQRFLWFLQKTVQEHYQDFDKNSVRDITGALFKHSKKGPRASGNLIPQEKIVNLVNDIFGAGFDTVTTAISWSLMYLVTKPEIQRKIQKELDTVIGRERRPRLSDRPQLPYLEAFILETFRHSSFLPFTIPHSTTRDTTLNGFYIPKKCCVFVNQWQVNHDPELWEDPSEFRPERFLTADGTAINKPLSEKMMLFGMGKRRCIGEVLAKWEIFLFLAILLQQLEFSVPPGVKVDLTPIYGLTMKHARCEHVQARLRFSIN
# Method in brief: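 Read-out is luminescence from luciferin produced by CYP1A2 demethylation of Luciferin-ME (100uM, at Km). Detection reagent stopped the 60 min NADPH-dependent reaction; signals were normalized to 57 uM furafylline.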
# [3] = Cell Viability - Hek293 (AID 427;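 active = compounds whose dose-response curve shows a full or clear partial loss of cell viability, called from curve shape rather than a numeric limit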;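 also: potency is read from the fitted curve at half-maximal effect; cells exposed to compound for 40 hours at 37 °C before reading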); conditions: qHTS
# Method in brief: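 AC50 values derive from Hill-modelled concentration-response of ATP-based luminescence, normalized between DMSO-only and 100 uM tamoxifen controls. Cells were exposed in complete culture medium for 40 hr at 37 °C before detection.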
# [4] = Cell Viability - SK-N-SH (AID 435; calls by dose curve;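 also: potency is read from the fitted curve at half-maximal effect; compound exposure lasted 40 h at 37 °C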); conditions: SK-N-SH neuroblastoma cell viability qHTS
# Method in brief: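 SK-N-SH neuroblastoma cells (1500/well) treated 40 h at 37 °C in complete medium; viability read as cellular ATP by CellTiter-Glo luminescence. Normalized to DMSO and 100 uM tamoxifen; AC50 from Hill fits of qHTS concentration-response.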
# [5] = NFAT Signaling Pathway (AID 444); conditions: Jurkat NFAT-bla M1, carbachol, beta-lactamase ratio, 5 h;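 also: carbachol stimulus at about its EC50 of 1 µM final; % is scaled to controls: 0 for no effect and ±100 for the full control effect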
# Method in brief: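 Read-out: CCF4 FRET ratio (460 nm/530 nm) after 1 h RT dye loading, used for %activity and AC50 from titration series. Cells: Jurkat NFAT-β-lactamase/M1 line, treated with compound plus 1 uM carbachol for 5 h, 37 °C.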
# [6] = Cell Viability - BJ (AID 421; calls by dose curve;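 also: potency is read from the fitted curve at half-maximal effect; cells exposed to compound for 40 hours at 37 °C before readout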); conditions: BJ fibroblast viability, qHTS
# Method in brief: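 Quantitative HTS: ATP depletion in BJ cells after 40 hr compound exposure in complete culture medium, detected with CellTiter-Glo; AC50 from standard Hill fits.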
# [7] = Cell Viability - Jurkat (AID 426;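 active = dose-dependent loss of cell ATP signal giving a full or clear fitted curve, ranked by lower potency value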;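 also: potency is read from the fitted curve at half-maximal effect; cells exposed to compound for 40 hours at 37 °C before ATP read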); conditions: qHTS
# Method in brief: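 Cytotoxicity was scored as loss of cellular ATP, measured by luciferase-based luminescence, in Jurkat clone E6-1 cells after 40 h compound treatment; tamoxifen and doxorubicin served as positive controls.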
# [8] = Cell Viability - HepG2 (AID 433; calls by dose curve;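 also: potency is read from the fitted curve at half-maximal effect; cells exposed to compound for 40 hours; potency for ATP loss meaning cytotoxicity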); conditions: qHTS
# Method in brief: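 HepG2 cells, 1500 per well, treated 40 hr at 37 °C in complete medium; viability from intracellular ATP by CellTiter-Glo luminescence. Normalized to DMSO and 100 uM tamoxifen; AC50 from Hill fit of qHTS concentration-response.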
# [9] = Cell Viability - MRC5 (AID 434; calls by dose curve;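 also: potency is read from the fitted curve at half-maximal effect; cells exposed to compound for 40 hours at 37 °C; potency reflects cytotoxicity seen as loss of intracellular ATP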); conditions: MRC5 lung fibroblast viability, qHTS
# Method in brief: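 AC50 values come from Hill-equation fits of intracellular ATP loss, measured by CellTiter-Glo luminescence. Normal lung fibroblasts (MRC5) had 40 hr compound treatment at 37 C, normalized between DMSO and 100 uM tamoxifen.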
smiles,measurement,setting,value
CCOC(=O)C1=C(C)NC(C)=C(C(=O)OC)C1c1cccc([N+](=O)[O-])c1 (configuration not stated),"activity change, negative = inhibition",[1]; at 17.2 µM (top of the series),-25.4% (inactive)
CCCOc1ccccc1-c1nc2n[nH]nc2c(=O)[nH]1,"activity change, negative = inhibition",[1]; at 17.2 µM (top of the series),-18.5% (inactive)
same,"activity change, negative = inhibition",[1]; at 38 µM (top of the series),-7.91% (inactive)
same,Potency,[2],5.01 µM (active) and 3.98 µM (active)
Nc1nc(N)c2nc(-c3ccccc3)c(N)nc2n1,"activity change, negative = inhibition",[1]; at 17.2 µM (top of the series),16.6% (inactive) and 10.9% (inactive)
same,"activity change, negative = inhibition",[1]; at 38 µM (top of the series),-2.44% (inactive)
same,Potency,[3],18 µM (active)
same,Potency,[4],66.1 µM (active)
c1cnc(N2CCN(Cc3ccc4c(c3)OCO4)CC2)nc1,"activity change, negative = inhibition",[1]; at 17.2 µM (top of the series),-7.76% (inactive)
same,"activity change, negative = inhibition",[1]; at 38 µM (top of the series),13.9% (inactive)
same,Potency,[2],6.31 µM (active) and 3.16 µM (active) and 2 µM (active)
CC[N+](C)(C)c1cccc(O)c1,"activity change, negative = inhibition",[1]; at 17.2 µM (top of the series),1.89% (inactive) and 0.722% (inactive)
same,"activity change, negative = inhibition",[1]; at 38 µM (top of the series),2.69% (inactive)
same,Potency,[2],inactive
same,"activity change, negative = inhibition",[5]; at 17.2 µM (top of the series),-26.4% (inactive)
same,"activity change, negative = inhibition",[5]; at 38 µM (top of the series),-18.1% (inactive)
CCN(CC)CCNC(=O)c1ccc(NC(C)=O)cc1,"activity change, negative = inhibition",[1]; at 17.2 µM (top of the series),-5.32% (inactive)
same,"activity change, negative = inhibition",[1]; at 38 µM (top of the series),9.43% (inactive)
same,Potency,[2],inactive
same,"activity change, negative = inhibition",[5]; at 17.2 µM (top of the series),-13.8% (inactive)
same,"activity change, negative = inhibition",[5]; at 38 µM (top of the series),-8.68% (inactive)
Cc1ccc(=O)n(-c2ccccc2)c1,"activity change, negative = inhibition",[1]; at 38 µM (top of the series),-0.00383% (inactive)
same,Potency,[2],inactive and 31.6 µM (active)
same,"activity change, negative = inhibition",[5]; at 38 µM (top of the series),14.9% (inactive)
C[N+](C)(C)CCCCCCCCCC[N+](C)(C)C,"activity change, negative = inhibition",[1]; at 17.2 µM (top of the series),5.88% (inactive) and 0.653% (inactive)
same,"activity change, negative = inhibition",[1]; at 38 µM (top of the series),6.36% (inactive)
same,Potency,[2],inactive
same,"activity change, negative = inhibition",[5]; at 17.2 µM (top of the series),-20.5% (inactive) and -5.13% (inactive)
same,"activity change, negative = inhibition",[5]; at 38 µM (top of the series),-4.26% (inactive)
CCCCNC(=O)NS(=O)(=O)c1ccc(C)cc1,"activity change, negative = inhibition",[1]; at 17.2 µM (top of the series),-5% (inactive) and 1.1% (inactive)
same,"activity change, negative = inhibition",[1]; at 38 µM (top of the series),6.49% (inactive)
same,Potency,[2],inactive
same,Potency,[6],> 92 µM (inactive)
same,Potency,[7],> 92 µM (inactive)
same,Potency,[3],> 92 µM (inactive)
same,Potency,[8],> 92 µM (inactive)
same,Potency,[9],> 92 µM (inactive)
same,Potency,[4],> 92 µM (inactive)
same,"activity change, negative = inhibition",[5]; at 17.2 µM (top of the series),-4.27% (inactive)
same,"activity change, negative = inhibition",[5]; at 38 µM (top of the series),12.5% (inactive)
CN/C(=C\[N+](=O)[O-])NCCSCc1ccc(CN(C)C)o1,"activity change, negative = inhibition",[1]; at 17.2 µM (top of the series),-3.39% (inactive)
same,"activity change, negative = inhibition",[1]; at 38 µM (top of the series),-6.59% (inactive)
same,"activity change, negative = inhibition",[5]; at 17.2 µM (top of the series),-7.07% (inactive)
same,"activity change, negative = inhibition",[5]; at 38 µM (top of the series),1.99% (inactive)
CC1=NS(=O)(=O)c2cc(Cl)ccc2N1,"activity change, negative = inhibition",[1]; at 17.2 µM (top of the series),5.8% (inactive) and -6.56% (inactive)
same,"activity change, negative = inhibition",[1]; at 38 µM (top of the series),-8.76% (inactive)
same,Potency,[2],7.94 µM (active) and 3.16 µM (active) and 2 µM (active)
same,"activity change, negative = inhibition",[5]; at 17.2 µM (top of the series),-1.94% (inactive) and 7.03% (inactive)
same,"activity change, negative = inhibition",[5]; at 38 µM (top of the series),2.63% (inactive)
Cc1nc2sccn2c(=O)c1CCN1CCC(=C(c2ccc(F)cc2)c2ccc(F)cc2)CC1,"activity change, negative = inhibition",[1]; at 17.2 µM (top of the series),-9.89% (inactive)
same,"activity change, negative = inhibition",[1]; at 38 µM (top of the series),-17.2% (inactive)
same,Potency,[2],inactive
O=C1CC2(CCCC2)CC(=O)N1CCCCN1CCN(c2ncccn2)CC1,"activity change, negative = inhibition",[1]; at 17.2 µM (top of the series),-0.287% (inactive)
same,"activity change, negative = inhibition",[1]; at 38 µM (top of the series),-2.42% (inactive)
same,"activity change, negative = inhibition",[5]; at 17.2 µM (top of the series),-9.19% (inactive)
CN(C)CCOC(=O)COc1ccc(Cl)cc1,"activity change, negative = inhibition",[1]; at 17.2 µM (top of the series),0.605% (inactive)
same,"activity change, negative = inhibition",[1]; at 38 µM (top of the series),-0.251% (inactive)
same,Potency,[2],15.8 µM (active) and 10 µM (active)
same,"activity change, negative = inhibition",[5]; at 17.2 µM (top of the series),0.868% (inactive)
same,"activity change, negative = inhibition",[5]; at 38 µM (top of the series),7.1% (inactive)
CCCN(CCC)CCc1cccc2c1CC(=O)N2,"activity change, negative = inhibition",[1]; at 38 µM (top of the series),3.44% (inactive)
same,Potency,[2],inactive
CCN(CC)CCOCCOC(=O)C1(c2ccccc2)CCCC1,"activity change, negative = inhibition",[1]; at 17.2 µM (top of the series),-7.4% (inactive)
same,"activity change, negative = inhibition",[1]; at 38 µM (top of the series),16.3% (inactive)
same,Potency,[2],12.6 µM (active)
CCN(CC)CCNC(=O)c1cc(S(C)(=O)=O)ccc1OC,"activity change, negative = inhibition",[1]; at 17.2 µM (top of the series),-0.734% (inactive) and 2.54% (inactive)
same,"activity change, negative = inhibition",[1]; at 38 µM (top of the series),5.15% (inactive)
same,Potency,[2],inactive
same,"activity change, negative = inhibition",[5]; at 17.2 µM (top of the series),-6.77% (inactive) and -21.4% (inactive)
same,"activity change, negative = inhibition",[5]; at 38 µM (top of the series),-5.52% (inactive)
Cc1scc2c1N(C(=O)CN1CCN(C)CC1)c1ccccc1NC2=O,"activity change, negative = inhibition",[1]; at 17.2 µM (top of the series),4.19% (inactive)
same,"activity change, negative = inhibition",[1]; at 38 µM (top of the series),15.1% (inactive)
same,Potency,[2],inactive
same,"activity change, negative = inhibition",[5]; at 17.2 µM (top of the series),-41.8% (active)
same,"activity change, negative = inhibition",[5]; at 38 µM (top of the series),-72.8% (active)
NC(N)=NC(=O)Cc1c(Cl)cccc1Cl,"activity change, negative = inhibition",[1]; at 17.2 µM (top of the series),3.24% (inactive)
same,"activity change, negative = inhibition",[1]; at 38 µM (top of the series),6.16% (inactive)
same,Potency,[2],inactive
COc1ccc([C@@H]2Sc3ccccc3N(CCN(C)C)C(=O)[C@@H]2OC(C)=O)cc1,"activity change, negative = inhibition",[1]; at 17.2 µM (top of the series),23.2% (inactive)
same,Potency,[2],inactive
Cc1nc2ccccn2c(=O)c1CCN1CCC(C(=O)c2ccc(F)cc2)CC1,"activity change, negative = inhibition",[1]; at 17.2 µM (top of the series),-5.86% (inactive)
same,"activity change, negative = inhibition",[1]; at 38 µM (top of the series),5.6% (inactive)
same,Potency,[2],inactive
O=C(O)CN(CCN(CC(=O)O)CC(=O)O)CCN(CC(=O)O)CC(=O)O,"activity change, negative = inhibition",[1]; at 17.2 µM (top of the series),-3.91% (inactive)
same,"activity change, negative = inhibition",[1]; at 38 µM (top of the series),10% (inactive)
same,Potency,[2],inactive
same,"activity change, negative = inhibition",[5]; at 17.2 µM (top of the series),-4.47% (inactive)
same,"activity change, negative = inhibition",[5]; at 38 µM (top of the series),2.2% (inactive)
CN=C(NC#N)NCCSCc1nc[nH]c1C,"activity change, negative = inhibition",[1]; at 38 µM (top of the series),-4.97% (inactive)
same,Potency,[2],inactive
same,Potency,[6],> 92 µM (inactive)
same,Potency,[7],> 92 µM (inactive)
same,Potency,[3],> 92 µM (inactive)
same,Potency,[8],> 92 µM (inactive)
same,Potency,[9],> 92 µM (inactive)
same,Potency,[4],> 92 µM (inactive)
same,"activity change, negative = inhibition",[5]; at 38 µM (top of the series),6.95% (inactive)
